Experimental data taken from PubChem BioAssay (NCATS).
Records with an inconclusive call do not appear. Activity calls are given as the source filed them. Unless noted, calls come from the whole dose curve; as a rule, active = well fitted curve in the direction sought with a large enough effect; inconclusive = small, poorly fitted or top-dose-only effect, or another doubt; inactive = no such curve, though single readings can be large; an effect the other way counts as inactive or inconclusive.

Columns and labels:
[1] = Viability counterscreen for antagonist of constitutive androstane receptor (CAR) against the NCATS DSHEA and TCM libraries (AID 1794837);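 note: compound exposure lasted 24 h before viability reading; 0% is about no effect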
Procedure, shortened: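 Viability was measured by CellTiter-Fluor fluorescence (405/540 nm, 1 hr) in HepG2-CYP2B6-hCAR cells. Cells were co-treated 24 hr with 48 uM CITCO (final), antagonist mode, and test substances.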

[2] = Viability counterscreen for agonist of constitutive androstane receptor (CAR) against the NCATS DSHEA and TCM libraries (AID 1794838); note: 0% is about no effect
Procedure, shortened: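 Cell viability, from CellTiter-Fluor fluorescence (405/540 nm), was scored after a 24 h, 37C exposure of HepG2 cells carrying CYP2B6 reporter and hCAR to test substances in presence of 0.75 uM PK11195.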

[3] = biological target: Nuclear receptor subfamily 1 group I member 3 (Homo sapiens) (UniProt Q14994); test: Primary qHTS for agonist of constitutive androstane receptor (CAR) against the NCATS DSHEA and TCM libraries (AID 1794839);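 note: HepG2 cells expressing human CAR with a CYP2B6 reporter plus PK11195 antagonist; luciferase reporter luminescence read with ONE-Glo; 0% is about no effect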
Chain of Nuclear receptor subfamily 1 group I member 3 (Homo sapiens) (Q14994 whole entry, looked up): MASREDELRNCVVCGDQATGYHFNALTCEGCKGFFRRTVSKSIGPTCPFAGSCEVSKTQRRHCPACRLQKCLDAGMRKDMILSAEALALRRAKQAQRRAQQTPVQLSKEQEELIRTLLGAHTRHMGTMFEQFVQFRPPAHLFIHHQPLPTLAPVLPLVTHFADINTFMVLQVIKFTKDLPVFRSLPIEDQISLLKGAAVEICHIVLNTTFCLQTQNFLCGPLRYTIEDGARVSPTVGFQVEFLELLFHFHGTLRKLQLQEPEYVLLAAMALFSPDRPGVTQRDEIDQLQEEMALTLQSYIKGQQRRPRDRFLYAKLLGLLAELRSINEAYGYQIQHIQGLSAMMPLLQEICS
Procedure, shortened: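 Agonist mode in presence of hCAR antagonist PK11195 (0.75 µM final): test substances, 24 h, 37 °C, on HepG2-CYP2B6-hCAR cells. Same-well readouts: fluorescence viability, then ONE-Glo luminescence; CITCO as reference agonist.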

[4] = HepG2 viability counterscreen (readout 1: protease activity) against the NCATS DSHEA and TCM libraries (AID 1794841);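 note: cells exposed to compounds for about 24 h before the protease read; 0% is about no effect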
Procedure, shortened: (§1)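 Readout 1: cellular protease activity, GF-AFC substrate (25 uM final, 30 min, fluorescence 380/510 nm). Readout 2: ATP content by CellTiter-Glo luminescence after 30 min at RT. Both follow ~24 h exposure of HepG2 cells (1,000/well) to substances.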

[5] = biological target: Cytochrome P450 2C9 (Homo sapiens) (UniProt P11712); test: qHTS for inhibitors of CYP2C9 against the NCATS DSHEA and TCM libraries (AID 1919973);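 note: luminogenic pro-luciferin CYP2C9 substrate turned into luciferin with NADPH regeneration; series mostly up to about 34 µM; % is set by controls: 0 for no effect and ±100 for the full control effect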
Chain of Cytochrome P450 2C9 (Homo sapiens) (P11712 whole entry, looked up, canonical isoform): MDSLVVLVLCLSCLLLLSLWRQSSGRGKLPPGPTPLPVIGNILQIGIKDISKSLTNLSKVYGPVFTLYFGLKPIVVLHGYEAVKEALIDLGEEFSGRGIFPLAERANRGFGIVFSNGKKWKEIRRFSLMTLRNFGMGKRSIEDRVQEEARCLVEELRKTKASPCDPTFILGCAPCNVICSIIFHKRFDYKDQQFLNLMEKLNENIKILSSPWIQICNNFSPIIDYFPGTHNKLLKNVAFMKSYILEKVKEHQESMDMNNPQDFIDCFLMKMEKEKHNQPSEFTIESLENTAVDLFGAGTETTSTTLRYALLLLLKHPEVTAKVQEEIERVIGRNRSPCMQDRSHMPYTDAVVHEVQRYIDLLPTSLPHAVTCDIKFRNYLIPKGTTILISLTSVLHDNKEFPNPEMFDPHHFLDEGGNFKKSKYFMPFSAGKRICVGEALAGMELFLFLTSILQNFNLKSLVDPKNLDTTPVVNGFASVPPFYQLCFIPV
Procedure, shortened: (§2)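 Read-out is luminescence after P450-Glo detection (30 min, RT). Before that: 15 min compound–enzyme preincubation, then 30-45 min reaction with 1x NADPH regeneration solution, substrate concentration isoform-specific.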

[6] = biological target: Cytochrome P450 2C19 (Homo sapiens) (UniProt P33261); test: qHTS for inhibitors of CYP2C19 against the NCATS DSHEA and TCM libraries (AID 1919974);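 note: luminescence from luciferin released by CYP2C19 oxidation of a pro-luciferin substrate; % is set by controls: 0 for no effect and ±100 for the full control effect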
Chain of Cytochrome P450 2C19 (Homo sapiens) (P33261 whole entry, looked up): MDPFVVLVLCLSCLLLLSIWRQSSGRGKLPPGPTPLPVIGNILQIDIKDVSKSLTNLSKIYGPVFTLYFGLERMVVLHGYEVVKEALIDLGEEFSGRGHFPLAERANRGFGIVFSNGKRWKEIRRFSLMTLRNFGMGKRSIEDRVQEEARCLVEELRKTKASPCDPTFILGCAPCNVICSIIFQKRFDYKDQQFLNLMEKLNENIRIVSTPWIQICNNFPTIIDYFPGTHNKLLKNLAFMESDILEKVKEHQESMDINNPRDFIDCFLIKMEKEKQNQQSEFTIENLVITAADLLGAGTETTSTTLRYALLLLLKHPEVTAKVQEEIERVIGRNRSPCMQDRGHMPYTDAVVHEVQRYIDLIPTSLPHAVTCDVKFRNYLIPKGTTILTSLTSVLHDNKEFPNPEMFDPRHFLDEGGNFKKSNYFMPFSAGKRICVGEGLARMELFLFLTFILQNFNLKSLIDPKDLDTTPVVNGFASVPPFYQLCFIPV
Procedure, shortened: as §2

[7] = KB-3-1 P-gp reporter qHTS against the NCATS DSHEA and TCM libraries (AID 1919975); note: 0% is about no effect
Procedure, shortened: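 Cell viability by CellTiter-Glo luminescence following ~72 h compound exposure (concentration-response). Uses parental, non-P-gp-overexpressing KB-3-1 line, 500 cells/well in DMEM/10% FBS, attached ~4 h before dosing.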

[8] = biological target: Cytochrome P450 1A2 (Homo sapiens) (UniProt P05177); test: qHTS for inhibitors of CYPIA2 against the NCATS DSHEA and TCM libraries (AID 1919976);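 note: light from luciferin formed by CYP1A2 from a pro-luciferin substrate; series mostly up to about 37 µM; % is set by controls: 0 for no effect and ±100 for the full control effect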
Chain of Cytochrome P450 1A2 (Homo sapiens) (P05177 whole entry, looked up): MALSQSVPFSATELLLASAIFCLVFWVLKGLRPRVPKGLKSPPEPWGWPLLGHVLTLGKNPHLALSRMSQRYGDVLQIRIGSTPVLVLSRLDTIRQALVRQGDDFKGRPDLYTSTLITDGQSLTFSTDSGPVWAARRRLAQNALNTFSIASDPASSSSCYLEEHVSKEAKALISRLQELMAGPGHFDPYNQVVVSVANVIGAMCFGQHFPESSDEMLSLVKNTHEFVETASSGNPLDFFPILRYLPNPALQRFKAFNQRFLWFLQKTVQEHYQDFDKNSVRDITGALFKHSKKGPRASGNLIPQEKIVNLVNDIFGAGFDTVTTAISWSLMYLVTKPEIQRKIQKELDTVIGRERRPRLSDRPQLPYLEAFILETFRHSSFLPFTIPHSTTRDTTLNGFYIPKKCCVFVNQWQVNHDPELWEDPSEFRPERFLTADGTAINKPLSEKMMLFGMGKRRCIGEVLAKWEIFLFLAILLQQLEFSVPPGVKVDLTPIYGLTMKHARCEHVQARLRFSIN
Procedure, shortened: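 CYP1A2 + luciferin substrate, 100 mM KPO4-type buffer; cmpd 15 min RT; 1x NADPH regen, 30-45 min RT dark; detection reagent 30 min RT; luminescence. Minus-enzyme wells as background; furafylline intraplate control.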

[9] = qHTS Counterscreen for compound interference against the NCATS DSHEA and TCM libraries (AID 1919978); conditions: firefly luciferase detection reagent interference, luminescence;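 note: compounds preincubated with 1 µM D-luciferin or buffer before detection reagent; % of control where 0% means no effect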
Procedure, shortened: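 With 1 uM D-luciferin or phosphate buffer only, compounds at final 19.5 nM–39.8 uM were incubated for 15 min at room temperature. Luciferase detection reagent was then added, and luminescence was measured after a further 30 min at room temperature.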

[10] = Dual reporter qHTS for agonist of Pregnane X Receptor (hPXR) against the NCATS DSHEA and TCM libraries: Fluorescence readout (AID 1920058); note: 0% is about no effect
Procedure, shortened: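 HepG2 hPXR-Luc, 2000 cells/well, 5 h attach; cpds ~24 h, 37 °C/5% CO2; CellTiter-Fluor 1 h; fluor. Ex/Em 405/540 nm = viability.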

[11] = biological target: Nuclear receptor subfamily 1 group I member 2 (Homo sapiens) (UniProt O75469); test: Dual reporter qHTS for agonist of Pregnane X Receptor (hPXR) against the NCATS DSHEA and TCM libraries: Luminescence readout (AID 1920059); note: 0% is about no effect
Chain of Nuclear receptor subfamily 1 group I member 2 (Homo sapiens) (O75469 whole entry, looked up): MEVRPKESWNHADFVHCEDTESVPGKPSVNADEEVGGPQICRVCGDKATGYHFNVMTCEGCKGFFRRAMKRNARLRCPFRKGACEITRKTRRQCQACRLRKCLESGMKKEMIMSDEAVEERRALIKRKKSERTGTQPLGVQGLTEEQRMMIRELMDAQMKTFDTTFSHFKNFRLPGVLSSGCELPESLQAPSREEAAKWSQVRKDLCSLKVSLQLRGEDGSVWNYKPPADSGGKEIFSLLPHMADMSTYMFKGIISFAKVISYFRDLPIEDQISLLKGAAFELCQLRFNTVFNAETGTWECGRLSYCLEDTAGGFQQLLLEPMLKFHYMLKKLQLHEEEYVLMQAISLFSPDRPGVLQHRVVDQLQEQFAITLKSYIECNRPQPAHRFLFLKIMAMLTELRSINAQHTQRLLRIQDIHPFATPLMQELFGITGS
Procedure, shortened: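 hPXR-LucHepG2 cells in phenol red-free DMEM with 5% charcoal-stripped FBS, 2000 cells/well, attached 5 h, then exposed 24 h at 37C to compounds; rifampicin as positive agonist control (2.8 nM–92 uM). Luciferase luminescence read.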

[12] = biological target: Nuclear receptor subfamily 1 group I member 2 (Homo sapiens) (UniProt O75469); test: Dual reporter qHTS for antagonist of Pregnane X Receptor (hPXR) against the NCATS DSHEA and TCM libraries: Luminescence Readout (AID 1920060);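 note: HepG2 cells carrying hPXR luciferase reporter stimulated with rifampicin at 2 µM; 0% is about no effect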
Procedure, shortened: (§3)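 Antagonist mode: rifampicin 2 uM final co-added with compounds to hPXR-LucHepG2 cells for 24 h at 37C. Viability by CellTiter-Fluor, Ex/Em 405/540 nm, 1 h; reporter by ONE-Glo luminescence.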

[13] = Dual reporter qHTS for antagonist of Pregnane X Receptor (hPXR) against the NCATS DSHEA and TCM libraries: Fluorescence Readout (AID 1920061); note: 0% is about no effect
Procedure, shortened: as §3

[14] = HepG2 viability counterscreen (readout 2: ATP content) against the NCATS DSHEA and TCM libraries (AID 1794840);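 note: HepG2 cells exposed to substances for about 24 h; 0% is about no effect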
Procedure, shortened: as §1

[15] = biological target: Cytochrome P450 2D6 (Homo sapiens) (UniProt P10635); test: qHTS for inhibitors of CYP2D6 against the NCATS DSHEA and TCM libraries (AID 1919972); note: % is set by controls: 0 for no effect and ±100 for the full control effect
Chain of Cytochrome P450 2D6 (Homo sapiens) (P10635 whole entry, looked up): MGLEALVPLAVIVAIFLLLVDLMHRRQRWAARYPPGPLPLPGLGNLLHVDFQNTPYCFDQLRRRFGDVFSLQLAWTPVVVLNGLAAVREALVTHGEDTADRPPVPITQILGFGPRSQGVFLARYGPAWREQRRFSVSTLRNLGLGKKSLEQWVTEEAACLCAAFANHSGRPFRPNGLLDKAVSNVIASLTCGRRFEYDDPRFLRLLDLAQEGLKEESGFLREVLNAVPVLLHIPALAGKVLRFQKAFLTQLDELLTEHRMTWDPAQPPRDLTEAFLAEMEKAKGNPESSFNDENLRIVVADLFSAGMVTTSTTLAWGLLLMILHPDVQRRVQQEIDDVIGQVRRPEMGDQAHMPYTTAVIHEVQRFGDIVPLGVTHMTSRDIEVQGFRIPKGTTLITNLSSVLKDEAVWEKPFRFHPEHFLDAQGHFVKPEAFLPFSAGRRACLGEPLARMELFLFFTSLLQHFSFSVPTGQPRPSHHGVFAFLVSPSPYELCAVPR
Procedure, shortened: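 Luminescent P450-Glo read-out of CYP2D6 turnover of a luciferin substrate after NADPH-driven reaction of 30-45 min at room temperature. Compounds were first preincubated 15 min with enzyme at titrated concentrations; quinidine was the intraplate control.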

[16] = biological target: Mitogen-activated protein kinase 10 (Mus musculus) (UniProt Q61831); test: JNK3 AlphaScreen Assay (AID 530; active = well fitted curve in either direction with a large enough effect, not every such curve was filed as active)
Procedure, shortened: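 Inhibitors reduce antibody binding to phosphorylated biotin-cJun, lowering AlphaScreen luminescence. Lysates from HepG2 cells pre-activated by IL-1beta plus TNF-alpha supplied JNK3; compounds were titrated.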

O=C(/C=C/c1ccc(O)c(O)c1)OC1[C@H](O)CC(O)(C(=O)O)C[C@@H]1O (stereo partly drawn)
inactive: outcome [1] | outcome [2] | Potency [3] | outcome [4] | Potency [5] | Potency [6] | outcome [7] | Potency [8] | max response [9] -1.19% | outcome [10] | Potency [11] | outcome [12] | outcome [13]

COc1ccc(C(=O)O)cc1
inactive: outcome [1] | outcome [2] | Potency [3] | outcome [14] | outcome [4] | Potency [15] | Potency [5] | Potency [6] | outcome [7] | max response [9] -1.54% | outcome [10] | Potency [11] | outcome [12] | outcome [13]

C=CC(=C)CCC=C(C)C
inactive: Potency [16] | outcome [1] | outcome [2] | Potency [3] | outcome [14] | outcome [4] | Potency [15] | Potency [5] | Potency [6] | outcome [7] | Potency [8] | max response [9] 1.58% | outcome [10] | Potency [11] | outcome [12] | outcome [13]

CC/C=C\C/C=C\C/C=C\C/C=C\CCCCC(=O)O
inactive: viability change, negative = cytotoxic [1] -11.8% [at 5 µM] | activity change, negative = cytotoxicity [2] -13.9% [at 5 µM] | activation [3] -23.1% [at 5 µM] | activity change, negative = cytotoxic [14] -8.49% [at 3.42 µM] | activity change, negative = inhibition [4] -7.13% [at 3.42 µM] | activity change, negative = inhibition [15] -5.86% [at 4.27 µM] | activity change, negative = inhibition [5] -16.1% [at 4.27 µM] | activity change, negative = inhibition [6] 43.3% [at 4.27 µM] | activity change, negative = inhibition [7] -9.13% [at 3.26 µM] | activity change, negative = inhibition [8] 16.4% [at 4.62 µM] | max response [9] -1.09% | activation [10] -3.85% [at 5 µM] | activation [11] -9.78% [at 5 µM] | activity change, negative = inhibition [12] -24.2% [at 5 µM] | activity change, negative = inhibition [13] -0.29% [at 5 µM]

C[C@@H]1OC(O[C@H]2[C@H](O)[C@@H](O)[C@H](OC[C@H]3O[C@@H](OC(=O)[C@]45CCC(C)(C)C[C@@H]4C4=CCC6[C@@]7(C)CC[C@H](OC8OC[C@H](O)[C@H](O)[C@H]8OC8O[C@@H](C)[C@H](O)[C@@H](O)[C@H]8O)[C@@](C)(CO)C7CC[C@@]6(C)[C@]4(C)CC5)[C@H](O)[C@@H](O)[C@@H]3O)O[C@@H]2CO)[C@H](O)[C@H](O)[C@H]1O (stereo partly drawn)
inactive: outcome [1] | outcome [2] | Potency [3] | outcome [14] | outcome [4] | Potency [5] | Potency [6] | outcome [7] | max response [9] -2.4% | outcome [10] | Potency [11] | outcome [12] | outcome [13]

C[C@@H]1CC[C@]2(C)CC[C@]3(C)C(=CC(=O)C4[C@@]5(C)CC[C@@H](O)[C@](C)(C(=O)O)C5CC[C@]43C)C2[C@H]1C (stereo partly drawn)
inactive: outcome [1] | outcome [2] | Potency [3] | outcome [14] | outcome [4] | Potency [15] | outcome [7] | max response [9] 2.52% | outcome [10] | Potency [11] | outcome [12] | outcome [13]
